Source: the supplement of paper PMC3334620
The full ranking holds about 33,000 sequences; the median of “E-score (-0.5 to 0.5)” is about -0.043, and the highest 2% start at about 0.37. This is one part of a sample in which the highest values are shown more often than they occur.

These sequences were tested against T1, Upc2 (UniProt Q12151) (assay: PBM E-score (8-mer binding enrichment) (E-score (-0.5 to 0.5)); higher = stronger / more preferred TF binding). Details: protein concentration: 200 nM; construct: GST-full length.
T1 sequence: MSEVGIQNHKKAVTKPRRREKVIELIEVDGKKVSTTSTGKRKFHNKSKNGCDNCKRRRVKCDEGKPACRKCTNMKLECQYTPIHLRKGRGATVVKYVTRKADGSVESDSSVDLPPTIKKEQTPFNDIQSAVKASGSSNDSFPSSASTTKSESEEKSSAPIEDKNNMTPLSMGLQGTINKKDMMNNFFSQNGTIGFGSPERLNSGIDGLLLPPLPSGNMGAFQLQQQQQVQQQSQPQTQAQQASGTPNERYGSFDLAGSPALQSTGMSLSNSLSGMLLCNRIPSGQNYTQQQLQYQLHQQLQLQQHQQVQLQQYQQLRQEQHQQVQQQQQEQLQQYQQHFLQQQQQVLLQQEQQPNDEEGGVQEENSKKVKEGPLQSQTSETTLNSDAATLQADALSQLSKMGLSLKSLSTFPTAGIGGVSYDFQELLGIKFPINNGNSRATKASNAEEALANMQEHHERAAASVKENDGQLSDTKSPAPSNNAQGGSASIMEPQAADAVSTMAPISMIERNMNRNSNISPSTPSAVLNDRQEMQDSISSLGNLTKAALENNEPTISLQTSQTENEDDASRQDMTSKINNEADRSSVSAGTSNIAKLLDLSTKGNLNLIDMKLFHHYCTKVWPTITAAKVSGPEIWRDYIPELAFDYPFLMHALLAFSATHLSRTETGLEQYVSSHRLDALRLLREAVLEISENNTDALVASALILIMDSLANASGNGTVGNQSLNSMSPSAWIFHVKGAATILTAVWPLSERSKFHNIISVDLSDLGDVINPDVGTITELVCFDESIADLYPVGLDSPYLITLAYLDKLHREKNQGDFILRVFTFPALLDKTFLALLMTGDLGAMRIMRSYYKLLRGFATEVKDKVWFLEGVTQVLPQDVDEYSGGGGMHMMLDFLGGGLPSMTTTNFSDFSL
Procedure: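 Universal 'all 10-mer' protein binding microarrays (Agilent AMADID 015681) probed with GST-tagged S. cerevisiae TFs (full-length or DBD) made by in vitro transcription/translation (PURExpress), about 100-200 nM. Bound TF was detected with fluorescent anti-GST. Each ungapped 8-mer (which stands for itself and its reverse complement) is scored by the PBM enrichment score (E-score), a modified Wilcoxon-Mann-Whitney statistic from -0.5 to +0.5, computed with the Universal PBM Analysis Suite. Scale: above 0.35 generally sequence-specific binding.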

Sequence	PBM E-score
GGACGTAC	0.138
CCCTCGTC	0.122
GCGTACAA	0.324
GATCACAA	-0.0358
ATATAAAC	0.187
ACTCCAAG	-0.152
ACCTATCA	-0.11
CGTATACC	0.472
CACGAACC	0.101
AATTATGC	0.0912
ATATACTG	0.0777
CGTACGGC	0.381
CGCGTTTA	0.415
GACGAAGA	-0.0247
AAAATCTG	-0.0273
ACGACGTA	0.413
CTCCCACC	-0.0368
CGCTCGTA	0.466
GCGCTCCA	-0.195
CTGTAAAG	-0.0138
AACATACT	0.0309
AGTACCGC	0.1
CATACCCC	-0.0287
CGCCACCC	-0.0595
GGTTCGGA	-0.168

Sequence	PBM E-score
ACGAGGAT	0.355
AACGTATT	0.212
CGGGAACA	0.184
AATATACT	-0.0413
CAAACGGA	0.318
GCGAACAA	0.139
TAAACGCA	0.399
CTGACGTA	0.164
ATTAACGG	0.185
GGACATTA	0.01
TCGACGAA	-0.018
AGTCGTTA	0.317
AAGGACGT	0.0675
CGCAAACG	0.412
CTACGGGA	0.00845
ACAGATTA	-0.111
GACGACGC	0.0643
AAAACGTA	0.123
AACGAATT	0.378
CACTCAGC	-0.223
CAATACGA	0.419
TCCGAAGA	0.0352
CCTGAGAA	-0.0858
TAGTACGA	0.401
TCGTATCA	0.463

Sequence	PBM E-score
CCCGTTTA	0.456
ACGTAAAC	0.345
ATTCGTAC	0.452
CGGGCATC	0.0742
CGTAAAAG	0.405
ATATACCG	0.194
ACCGCCAG	-0.0637
AGTTCGTC	0.0871
AACCCAAC	0.00517
ACGTATCA	0.254
GACGAACA	0.0681
CTGCTCAC	0.00302
CACTAGGA	-0.245
CCGAGGGC	0.094
CCCTACGG	-0.0948
ATCGTACC	0.455
ACCGATTG	0.0763
ACCACACC	-0.185
AACGATCT	0.381
CCTGAACA	-0.0282
AGCGAGTA	0.269
CTACGGCC	-0.0664
GCTTCACA	-0.124
GCTGGACC	-0.0565
CATCTGGG	-0.133

Sequence	PBM E-score
CCGAGATC	0.018
CACGTAGC	-0.0699
CGTATAGA	0.48
CCTCACGA	-0.219
CGTACAGC	0.446
AACGAAAA	0.368
TATTCACA	0.101
GCCAATAC	0.0787
CCTTTACG	0.418
GCCTCGGA	0.135
ACGAGGCC	0.381
CCCGCCAA	0.00973
AACAAGGC	-0.167
TGAAGGCA	-0.0834
TACGTACA	0.341
CCGGCTAA	-0.199
CCCCAACG	-0.107
AGTGTACA	-0.0815
AGCAGCAC	-0.113
AACTAGTA	-0.0317
ACGTCGTC	0.206
GAGGTCAA	-0.0747
AAAACGAA	0.283
AGAATAGC	-0.229
AGTTCCAG	-0.188

Sequence	PBM E-score
CCGAAGAA	-0.127
ACCTCGTA	0.462
GGCTATAC	0.299
ATTGATAC	0.173
CCTTTATC	-0.132
ACCGACGG	0.108
CCGACACC	0.0358
GACGTAAA	0.228
AAAGGTGG	-0.0797
ATCGATCG	0.136
GTCGCATA	0.375
ACTGCAGG	-0.156
CACCGTAG	0.0923
GACGAGCC	-0.00056
AATCGTGC	0.229
GTGGATAA	-0.151
CTGGTACA	-0.0228
CCCCGTAA	0.308
ACGCAGTG	0.0743
AGTTGATA	-0.0653
CTAACGAA	0.287
ACAATGAT	-0.102
CCTACAGC	-0.334
CTCATACC	0.051
AGCGATAT	0.206

Sequence	PBM E-score
TGCGACAA	0.141
ACTGTACC	-0.077
CGTACATC	0.352
GAATTAGC	-0.0225
ATTAGCCG	0.0535
CGACGACG	0.0684
AGTAACCA	-0.164
CCGTTCCG	0.323
CTGGTCAA	-0.17
AAACGATC	0.447
ACGAGTCG	0.384
CTCTACGC	0.0628
CTTGTACA	-0.0692
CGCGAGAA	0.0746
ACGACGAA	0.375
CCCTATAA	-0.00945
AAAAGGGA	-0.2
AAACTGAC	-0.0907
ACGTACAG	0.3
CTTCGTGA	0.112
AATGGAGA	-0.179
CAACGATG	0.0412
AACGAATG	0.416
ATTGCTGG	-0.0945
CTCGGTTA	0.381

Sequence	PBM E-score
AAAAACTG	-0.0494
GCGAGCTA	0.207
TAGAAACA	0.0409
CTAGGGAA	-0.179
CAACCAGC	-0.203
CCTAGGAG	-0.273
ACGACCGC	0.359
CCCGAGCC	-0.0326
CACAGATA	-0.136
CGTACAGA	0.41
CACCTCCC	-0.174
GAACGGGA	0.238
GTCGTACA	0.483
GGCGTAAC	0.0403
CGGATTTA	0.0862
CTATCGAA	-0.056
AGTACGAT	0.345
AGCTACTC	-0.129
GTTTCGAA	0.0998
AGATGGCC	-0.176
CTTACGAC	0.406
CACGAGCA	-0.0761
